Experimental data taken from the supplement of paper PMC6522484.
± gives the standard deviation of the averaged measurements.

Assays:
DLD1 [1] = assay: cell viability (CellTiter-Glo) relative to plate median (fraction of plate median); higher = more viable cells; conditions: 5 µM; treatment time 24 h; reporter: 7TFP
How it was run: (§1)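 For this screen, colorectal cancer cell lines carrying stable lentiviral TCF/Wnt firefly luciferase reporters, either 7TFP or TCF4/Wnt, were seeded into 384-well plates. A day's wait of 24 h preceded addition of library compounds at a final 5 µM, which stayed on the cells for 24 h. Firefly luciferase or CellTiterGlo luminescence, read on parallel plates, was normalised to the plate median per well, and the reported value is the mean of two independent replicates.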

HCT116 = assay: as above; conditions: 5 µM; treatment time 24 h; reporter: TCF4/Wnt
How it was run: as §1

SW480 [2] = assay: as above; conditions: 5 µM; treatment time 24 h; reporter: 7TFP
How it was run: as §1

DLD1 [3] = assay: TCF/Wnt firefly luciferase reporter signal relative to plate median (fraction of plate median); higher = higher Wnt reporter signal; conditions: 5 µM; treatment time 24 h; reporter: 7TFP
How it was run: as §1

SW480 [4] = assay: as above; conditions: 5 µM; treatment time 24 h; reporter: 7TFP
How it was run: as §1

## CC1CCC(C(C)C)C(O)C1 (stereo not given)
DLD1 [1]
  cell viability: 1.05 ± 0.1
HCT116
  cell viability: 1.04
SW480 [2]
  cell viability: 1.02 ± 0.066
DLD1 [3]
  TCF/Wnt firefly luciferase reporter signal: 1.09 ± 0.035
SW480 [4]
  TCF/Wnt firefly luciferase reporter signal: 1.01 ± 0.09

## CC1=C(/C=C/C(C)=C/C=C/C(C)=C/C=C/C=C(C)/C=C/C=C(C)/C=C/C2=C(C)C(=O)[C@@H](O)CC2(C)C)C(C)(C)C[C@H](O)C1=O
DLD1 [1]
  cell viability: 1.05 ± 0.057
HCT116
  cell viability: 1.07 ± 0.042
SW480 [2]
  cell viability: 1 ± 0.027
DLD1 [3]
  TCF/Wnt firefly luciferase reporter signal: 1.06 ± 0.11
SW480 [4]
  TCF/Wnt firefly luciferase reporter signal: 0.824 ± 0.099

## CCN(CC)C(=O)c1cccc(C)c1
DLD1 [1]
  cell viability: 0.954 ± 0.041
HCT116
  cell viability: 1.01 ± 0.05
SW480 [2]
  cell viability: 0.991 ± 0.028
DLD1 [3]
  TCF/Wnt firefly luciferase reporter signal: 1.03 ± 0.079
SW480 [4]
  TCF/Wnt firefly luciferase reporter signal: 0.923 ± 0.061

## CC(=O)c1c(O)cc(O)cc1O
DLD1 [1]
  cell viability: 1.02 ± 0.035
HCT116
  cell viability: 1.03 ± 0.035
SW480 [2]
  cell viability: 1.04 ± 0.068
DLD1 [3]
  TCF/Wnt firefly luciferase reporter signal: 1.08 ± 0.042
SW480 [4]
  TCF/Wnt firefly luciferase reporter signal: 0.938 ± 0.033
